A short description of test [1]: ATG_M_19_CIS: Attagene CIS-FACTORIAL HepG2 Assay for M19 Transcription Factor (Internal Marker) (AID 2282939). The following applies: HepG2 Attagene CIS-FACTORIAL M19 internal marker reporter; actives raise or lower the signal. The method, boiled down: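 Internal marker readout, fitted in both directions against DMSO, from HepG2 cells carrying transfected cis-element reporter constructs; RT-PCR and capillary electrophoresis of reporter mRNA after 24 h exposure.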

Test [2] can be described thus: ATG_ERE_CIS: Attagene CIS-FACTORIAL HepG2 Assay for Estrogen Response Element (ERE) (AID 2282940). The following applies: HepG2 ERE cis-reporter, Attagene RNA transcript; actives raise or lower the signal. The method, boiled down: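 After 24 h compound treatment, RNA from transfected HepG2 cells was reverse-transcribed, reporter cDNA PCR-amplified, FAM-labelled, HpaI-cut and resolved by capillary electrophoresis. ERE-driven cis reporter transcripts reflect endogenous factors; gain or loss scored against DMSO.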

Test [3] can be described thus: ATG_Ets_CIS: Attagene CIS-FACTORIAL HepG2 Assay for human Erythroblast Transformation Specific (ETS) (AID 2282941). The following applies: HepG2 ETS cis-reporter transcription, actives raise or lower the signal. The method, boiled down:
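Bidirectional fit versus DMSO of reporter mRNA signal, detected by RT-PCR and capillary electrophoresis in HepG2 cells transiently transfected with cis-element reporters and dosed 24 h.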

Test [4] is described as follows: ATG_FoxO_CIS: Attagene CIS-FACTORIAL HepG2 Assay for human Forkhead box O (FoxO) (AID 2282943). The following applies: HepG2 Attagene cis-reporter, FoxO element, mRNA; actives raise or lower the signal. The gist of the method: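 24 h chemical exposure, HepG2 with transient cis-MRTU transfection. RNA extraction, oligo(dT) RT, reporter-specific PCR, primer-extension labelling, HpaI digestion, CE fragment analysis; bidirectional fit, DMSO baseline.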

A short description of test [5]: ATG_GATA_CIS: Attagene CIS-FACTORIAL HepG2 Assay for human GATA Binding Protein (AID 2282944). The following applies: HepG2 GATA cis-element reporter, Attagene multiplex mRNA; actives raise or lower the signal. The method, boiled down:
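Reporter transcripts from a GATA cis-regulated unit, among multiplexed reporters in transfected HepG2 cells, were measured by RT-PCR with capillary electrophoresis after 24 h dosing. Induction or loss scored relative to DMSO.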

Test [6] is described as follows: ATG_GLI_CIS: Attagene CIS-FACTORIAL HepG2 Assay for human Zinc Finger Protein GLI1 (AID 2282945). The following applies: HepG2, Attagene cis-factorial reporter mRNA, GLI element; actives raise or lower the signal. The gist of the method: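 HepG2 cells transiently transfected with cis-promoter multiplexed reporter units report endogenous transcription factor activity. After 24 h chemical exposure, reporter mRNA was quantified by RT-PCR, 6-FAM labelling, HpaI digestion and capillary electrophoresis, with bidirectional fitting against DMSO.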

For test [7], the target named is Bile acid receptor (Homo sapiens) (UniProt Q96RI1). Put plainly: ATG_IR1_CIS: Attagene CIS-FACTORIAL HepG2 Assay for human Nuclear Receptor Subfamily 1 Group H Member 4 (NR1H4), IR1 submotif (AID 2282946). The following applies: IR1 reporter transcription, actives raise or lower the signal. The gist of the method:
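Readout: reporter transcript levels by RT-PCR with fluorescent capillary electrophoresis, from HepG2 cells transiently transfected with multiplexed cis-regulated reporters and dosed 24 h. Gain- or loss-of-signal fitted versus DMSO negative control.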

Test [8] can be described thus: ATG_GRE_CIS: Attagene CIS-FACTORIAL HepG2 Assay for human Glucocorticoid Response Elements (GRE) (AID 2282947). The following applies: HepG2 GRE cis-reporter, Attagene multiplex mRNA; actives raise or lower the signal. The gist of the method: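 Cells (HepG2) bearing transfected cis-promoter reporter transcription units were treated with chemical for 24 hours. Reporter mRNA was measured via RT-PCR with capillary electrophoresis, and activity was fitted in both directions relative to DMSO.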

The nature of test [9]: ATG_ISRE_CIS: Attagene CIS-FACTORIAL HepG2 Assay for human Interferon Regulatory Factor 1 (IRF1) binding to an Interferon-Stimulated Response Element (ISRE) (AID 2282948). The following applies: HepG2 ISRE cis-reporter (Attagene), mRNA transcription readout; actives raise or lower the signal. The method, boiled down: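 Uses HepG2 liver cells transfected with cis-regulated reporters and measures mRNA 24 h post-dosing through RT-PCR, primer-extension labelling and capillary electrophoresis, with DMSO as negative control.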

In test [10] the target is Hepatocyte nuclear factor 3-beta (Homo sapiens) (UniProt Q9Y261). Kind of test: ATG_FoxA2_CIS: Attagene CIS-FACTORIAL HepG2 Assay for human Forkhead box A2 (FOXA2) (AID 2282942). The following applies: HepG2 cis-reporter transcription factor activity, 24 h; actives raise or lower the signal. The method, boiled down: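 Readout: fluorescent reporter transcripts resolved by capillary electrophoresis after RT-PCR. Transiently transfected HepG2, 24 h compound exposure, endogenous TF activity at cis promoter elements. Gain or loss of signal fitted relative to DMSO.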

Active and inactive are the calls of the source. How the source made its calls: active means hit-call score of the fitted dose curve at least 0.9, where 1 is the maximum; inactive means score below 0.9.

Hepatocyte nuclear factor 3-beta (Homo sapiens), sequence (Q9Y261 whole entry, looked up): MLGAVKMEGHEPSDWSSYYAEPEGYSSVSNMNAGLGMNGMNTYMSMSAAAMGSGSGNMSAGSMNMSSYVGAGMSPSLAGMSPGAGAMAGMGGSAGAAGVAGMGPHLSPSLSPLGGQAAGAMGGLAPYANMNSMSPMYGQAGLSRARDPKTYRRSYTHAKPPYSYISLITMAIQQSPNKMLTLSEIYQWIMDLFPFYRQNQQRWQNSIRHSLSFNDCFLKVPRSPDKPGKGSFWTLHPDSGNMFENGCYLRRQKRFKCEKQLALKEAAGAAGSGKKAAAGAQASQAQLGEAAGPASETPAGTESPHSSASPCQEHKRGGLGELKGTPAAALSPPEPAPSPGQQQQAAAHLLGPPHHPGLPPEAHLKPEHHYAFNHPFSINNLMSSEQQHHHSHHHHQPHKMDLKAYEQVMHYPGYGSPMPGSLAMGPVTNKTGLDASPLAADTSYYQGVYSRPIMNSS
Bile acid receptor (Homo sapiens), sequence (Q96RI1 whole entry, looked up): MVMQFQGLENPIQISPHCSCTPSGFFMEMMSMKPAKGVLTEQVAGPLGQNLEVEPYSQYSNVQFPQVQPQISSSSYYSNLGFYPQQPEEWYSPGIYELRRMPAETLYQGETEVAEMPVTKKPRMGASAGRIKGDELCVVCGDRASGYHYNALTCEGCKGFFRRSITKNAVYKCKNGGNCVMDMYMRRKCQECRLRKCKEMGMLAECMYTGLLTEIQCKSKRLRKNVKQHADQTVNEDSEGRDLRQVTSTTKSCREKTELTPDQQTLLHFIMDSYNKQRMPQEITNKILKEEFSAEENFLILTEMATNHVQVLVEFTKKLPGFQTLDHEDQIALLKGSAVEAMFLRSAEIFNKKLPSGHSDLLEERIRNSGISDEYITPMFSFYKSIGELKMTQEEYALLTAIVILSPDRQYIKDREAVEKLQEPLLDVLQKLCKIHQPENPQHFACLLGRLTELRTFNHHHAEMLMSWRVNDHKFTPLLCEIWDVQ

Broadly, the AC50 is the midpoint of the concentration-response curve, whichever way the signal moves. For the compound `C[C@@H]1O[C@@H](O[C@H]2C[C@@H](O)[C@]3(CO)[C@H]4[C@H](O)C[C@]5(C)[C@@H](C6=CC(=O)OC6)CC[C@]5(O)[C@@H]4CC[C@]3(O)C2)[C@H](O)[C@H](O)[C@H]1O`, the compound was called inactive in test [1], in test [2], in test [6] and in test [7]. Moreover, the AC50 in test [3] is 221 nM (active); in test [4], 233 nM (active); in test [5] it was 71.6 nM (active); in test [8], 287 nM (active); in test [9], 279 nM (active).
On to `Cc1cccc(N=Nc2ccc(N(C)C)cc2)c1`, for which the compound was called inactive in [1], in [2], in test [3], in test [4], in test [5] and in [6]. Moreover, the compound was called inactive in [9].
As to `O=C(Cl)OCCOCCOC(=O)Cl`, the call in test [1], in [2], in [3], in [4], in test [5] and in test [6] was inactive. In addition, the compound was classed as inactive in test [9].
Take `O=S1OC[C@@H]2[C@H](CO1)[C@]1(Cl)C(Cl)=C(Cl)[C@@]2(Cl)C1(Cl)Cl` (stereo partly specified): the compound was classed as inactive in test [1], in [3], in [4], in test [5], in [6] and in test [7]. The result in test [8] was inactive. Moreover, the AC50 in test [2] was 2770 nM (active).
With `O=[N+]([O-])c1ccc(Cl)c([N+](=O)[O-])c1`, the outcome in test [1], in test [2], in [3], in [4], in [5] and in test [6] was inactive. Further, the compound was classed as inactive in test [7], in test [8] and in test [9].
For the compound `Cc1ccccc1OP(=O)(Oc1ccccc1)Oc1ccccc1`, the call in test [1], in test [3], in test [4], in [5], in test [6] and in test [8] was inactive. The AC50 was 7350 nM (active) in test [2], 23700 nM (active) in test [7] and 7350 nM (active) in test [9].
In the case of `Oc1ccc(Cc2ccc(O)cc2)cc1`, the compound was classed as inactive in test [1], in [3], in [4], in test [5], in [6] and in test [8]. Besides, the compound was classed as inactive in test [9]. For the same compound, in test [2], the AC50 is 774 nM (active).
For `CCCCCCCCCCCCCl`, the call in [1], in [2], in test [3], in [4], in [5] and in test [6] was inactive. Further, the result in test [8] and in [9] was inactive.
Take `O=NN1CCOCC1`: the compound was classed as inactive in [1], in test [2], in [3], in [4], in [5] and in [6]. In addition, the compound was classed as inactive in [8] and in test [9].
Consider `Oc1c(Cl)cc(Cl)cc1Cl`, for which the compound was called inactive in test [1], in test [3], in test [10], in [4], in test [5] and in test [6]. In addition, in [8], the compound was called inactive.
With `CC(C)[N+](=O)[O-]`, the outcome in [1], in [3], in test [10], in test [4], in test [5] and in test [6] was inactive. In addition, the compound was called inactive in test [7] and in test [9].
For `c1ccc2c(c1)Oc1ccccc1O2`, the compound was classed as inactive in [1], in test [3], in test [4], in test [5], in test [6] and in test [7]. Also, the result in [8] was inactive.
Regarding `O=C(N[C@H]1CN2CCC1CC2)c1ccc2c(c1)OCCO2`, the compound was called inactive in [1], in test [3], in test [10], in test [4], in test [5] and in [6]. Also, the compound was classed as inactive in [8] and in test [9].
As for `CC(C)C(C)(N)C#N` (stereo unspecified), the call in test [1], in test [3], in test [10], in [4], in test [5] and in test [6] was inactive. In addition, the result in test [7], in [8] and in test [9] was inactive.
In the case of `CCCCCCCCBr`, the outcome in test [1], in test [3], in test [10], in [4], in test [5] and in test [6] was inactive. In addition, the result in test [7], in test [8] and in [9] was inactive.
Consider `O=c1[nH]c(=O)n(Cl)c(=O)n1Cl`, for which the compound was classed as inactive in [1], in [3], in [10], in test [4], in test [5] and in test [6]. For the same compound, the call in [8] and in [9] was inactive.
As to `COC(=O)Nc1cccc(OC(=O)Nc2cccc(C)c2)c1`, the outcome in [1], in test [3], in [10], in [4], in test [5] and in test [6] was inactive. For the same compound, the call in [7], in test [8] and in test [9] was inactive.
Turning to `CCCCOP(=O)(CCCC)OCCCC`, the outcome in test [1], in test [3], in test [10], in test [4], in test [5] and in test [6] was inactive. Moreover, the result in test [7] and in [9] was inactive.
As for `CC(C)O.CC(C)O.OCCN(CCO)CCO.OCCN(CCO)CCO.[Ti]`, the compound was called inactive in test [1], in test [3], in [4], in test [5] and in [6].
As for `CC(C)CC(C)(c1ccc(O)cc1)c1ccc(O)cc1`, the outcome in test [1], in [3], in [10], in test [4], in test [5] and in test [6] was inactive. Also, the call in [7] and in [8] was inactive. The AC50 in test [9] is 11100 nM (active).
Regarding `Cc1cc(Cl)ccc1OCCCC(=O)O`, the compound was called inactive in [1], in [3], in [10], in [4], in test [5] and in [6]. The result in test [7], in [8] and in test [9] was inactive.
As for `CCCCCCCCCCCCc1cccc(S(=O)(=O)O)c1`, the result in test [1], in test [3], in test [10], in [4], in [5] and in [6] was inactive. Moreover, the call in [8] was inactive.
Turning to `C[C@]12CC[C@@H](O)C[C@@H]1CC[C@@H]1[C@@H]2CC[C@]2(C)C(=O)CC[C@@H]12`, the outcome in test [1], in [3], in [10], in test [4], in test [5] and in test [6] was inactive. Besides, the compound was called inactive in test [8] and in test [9].
As to `O=c1nc(O)n(Cl)c(=O)n1Cl`, the compound was classed as inactive in [1], in [3], in [10], in [4], in test [5] and in [6]. The compound was classed as inactive in test [8].
In the case of `CCCCS(=O)(=O)Cl`, the result in test [1], in test [3], in [4], in test [5], in test [6] and in [7] was inactive. Besides, the compound was classed as inactive in [9].
Regarding `Cc1cc(Cl)ccc1N`, the compound was called inactive in test [1], in test [3], in test [10], in test [4], in test [5] and in [6]. Moreover, in test [9], the compound was called inactive.
Regarding `COc1ccc(N)cc1`, the compound was classed as inactive in test [1], in test [3], in test [10], in test [4], in test [5] and in test [6]. For the same compound, in test [9], the outcome was inactive.
Consider `Cc1cc(C)cc(C)c1`, for which the outcome in test [1], in [3], in test [10], in [4], in test [5] and in test [6] was inactive. Further, the call in [9] was inactive.
Take `O=C(O)C1(c2ccc3c(c2)OC[C@H](Cc2ccc(-c4ccccc4)cc2)[C@H]3O)CCCC1`: the result in test [1], in test [3], in test [4], in test [5], in [6] and in [7] was inactive. Besides, the AC50 in [9] is 2830 nM (active).

Source of the values: PubChem BioAssay (EPA / NIEHS).
